Among all 5,500 compounds or so, about 2,000 (36%) were called active. Not shown: some 18% with an inconclusive outcome. The list shows a part of the results. Unmarked numbers belong to inactive results. Rule as the data show it: active = normalized growth mostly below about 0.91 (no sharp cut-off); inconclusive = no clear call, values can overlap the other calls; inactive = mostly above about 0.92.
Assay: chemical genetic growth profiling, strain panel (AID 1159580);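 also: tested at 20 µM; growth read once vehicle control cultures reached saturation at 30 °C; 1 = growth at the plate median or of vehicle wells; lower values mean less growth of the strain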
Details: S. cerevisiae deletion strains, growth OD

SMILES: O=C1C=CC(=O)c2c(O)c(Cl)c(Cl)c(O)c21
- normalized growth (locus YAL021C, strain ccr4, hits give low values): 0.0743 (active)
- normalized growth (locus YAL026C, strain drs2, hits give low values): 0.0712 (active)
- normalized growth (locus YAL030W, strain snc1, hits give low values): 0.065 (active)
- normalized growth (locus YBL061C, strain skt5, hits give low values): 0.0691 (active)
- normalized growth (locus YBR009C, strain hhf1, hits give low values): 0.0757 (active)
- normalized growth (locus YBR023C, strain chs3, hits give low values): 0.0713 (active)
- normalized growth (locus YBR171W, strain sec66, hits give low values): 0.0854 (active)
- normalized growth (locus YBR231C, strain swc5, hits give low values): 0.0695 (active)
- normalized growth (locus YBR279W, strain paf1, hits give low values): 0.0653 (active)
- normalized growth (locus YCL011C, strain gbp2, hits give low values): 0.0661 (active)
- normalized growth (locus YCL016C, strain dcc1, hits give low values): 0.0723 (active)
- normalized growth (locus YCL061C, strain MRC1, hits give low values): 0.0708 (active)
- normalized growth (locus YCL069W, strain vba3, hits give low values): 0.0675 (active)
- normalized growth (locus YCR088W, strain abp1, hits give low values): 0.0687 (active)
- normalized growth (locus YDL005C, strain med2, hits give low values): 0.0837 (active)
- normalized growth (locus YDL040C, strain nat1, hits give low values): 0.0677 (active)
- normalized growth (locus YDR001C, strain nth1, hits give low values): 0.0651 (active)
- normalized growth (locus YDR069C, strain doa4, hits give low values): 0.0731 (active)
- normalized growth (locus YDR137W, strain rgp1, hits give low values): 0.816 (active)
- normalized growth (locus YDR159W, strain sac3, hits give low values): 0.817 (active)
- normalized growth (locus YDR195W, strain ref2): 0.72 (active)
- normalized growth (locus YDR297W, strain sur2, hits give low values): 0.0653 (active)
- normalized growth (locus YDR334W, strain swr1, hits give low values): 0.0709 (active)
- normalized growth (locus YDR335W, strain msn5, hits give low values): 0.0705 (active)
- normalized growth (locus YDR392W, strain spt3, hits give low values): 0.11 (active)
- normalized growth (locus YEL003W, strain gim4, hits give low values): 0.0616 (active)
- normalized growth (locus YEL037C, strain rad23, hits give low values): 0.0635 (active)
- normalized growth (locus YEL061C, strain CIN8 (second series), hits give low values): 0.0685 (active)
- normalized growth (locus YER015W, strain faa2, hits give low values): 0.0696 (active)
- normalized growth (locus YER016W, strain bim1, hits give low values): 0.0673 (active)
- normalized growth (locus YER111C, strain swi4, hits give low values): 0.984
- normalized growth (locus YER155C, strain BEM2 (second series), hits give low values): 0.101 (active)
- normalized growth (locus YFR010W, strain ubp6, hits give low values): 0.0771 (active)
- normalized growth (locus YGL167C, strain pmr1, hits give low values): 0.0844 (active)
- normalized growth (locus YGL173C, strain kem1, hits give low values): 0.0767 (active)
- normalized growth (locus YGL227W, strain vid30, hits give low values): 0.0694 (active)
- normalized growth (locus YGL240W, strain doc1, hits give low values): 0.087 (active)
- normalized growth (locus YGL253W, strain hxk2, hits give low values): 0.0606 (active)
- normalized growth (locus YHR013C, strain ard1, hits give low values): 0.118 (active)
- normalized growth (locus YHR027C, strain rpn1, hits give low values): 0.0722 (active)
- normalized growth (locus YHR030C, strain SLT2, hits give low values): 0.114 (active)
- normalized growth (locus YHR079C, strain IRE1, hits give low values): 0.132 (active)
- normalized growth (locus YHR142W, strain chs7, hits give low values): 0.0821 (active)
- normalized growth (locus YJL092W, strain hpr5, hits give low values): 0.066 (active)
- normalized growth (locus YJL095W, strain BCK1 (second series), hits give low values): 0.0647 (active)
- normalized growth (locus YJL095W, strain BCK1, hits give low values): 0.118 (active)
- normalized growth (locus YJL115W, strain asf1, hits give low values): 0.0821 (active)
- normalized growth (locus YJL129C, strain trk1, hits give low values): 0.965
- normalized growth (locus YJL154C, strain vps35, hits give low values): 0.0659 (active)
- normalized growth (locus YJL164C, strain tpk1, hits give low values): 0.076 (active)
- normalized growth (locus YJL166W, strain qcr8, hits give low values): 0.0693 (active)
- normalized growth (locus YJL187C, strain SWE1, hits give low values): 0.0656 (active)
- normalized growth (locus YJR066W, strain TOR1, hits give low values): -0.00728 (active)
- normalized growth (locus YKL160W, strain elf1, hits give low values): 0.0955 (active)
- normalized growth (locus YKR026C, strain gcn3, hits give low values): 0.0721 (active)
- normalized growth (locus YKR091W, strain srl3, hits give low values): 0.0686 (active)
- normalized growth (locus YLL001W, strain dnm1, hits give low values): 0.0682 (active)
- normalized growth (locus YLL026W, hits give low values): 0.065 (active)
- normalized growth (locus YLL041C, strain sdh2, hits give low values): 0.0651 (active)
- normalized growth (locus YLR027C, strain aat2, hits give low values): 0.0649 (active)
- normalized growth (locus YLR113W, strain HOG1, hits give low values): 0.129 (active)
- normalized growth (locus YLR221C, strain rsa3, hits give low values): 0.0719 (active)
- normalized growth (locus YLR258W, strain gsy2, hits give low values): 0.0692 (active)
- normalized growth (locus YLR262C, strain YPT6 (second series), hits give low values): 0.0889 (active)
- normalized growth (locus YLR320W, strain mms22, hits give low values): 0.0961 (active)
- normalized growth (locus YLR342W, strain FKS1, hits give low values): 0.0745 (active)
- normalized growth (locus YLR357W, strain rsc2, hits give low values): 0.136 (active)
- normalized growth (locus YLR370C, strain arc18, hits give low values): 0.0692 (active)
- normalized growth (locus YLR384C, strain iki3, hits give low values): 0.0665 (active)
- normalized growth (locus YML120C, strain ndi1, hits give low values): 0.928
- normalized growth (locus YMR058W, strain fet3, hits give low values): 0.0663 (active)
- normalized growth (locus YMR125W, strain sto1, hits give low values): 0.0829 (active)
- normalized growth (locus YMR129W, hits give low values): 0.0652 (active)
- normalized growth (locus YMR205C, strain PFK2, hits give low values): 0.0948 (active)
- normalized growth (locus YMR231W, strain pep5, hits give low values): 0.0753 (active)
- normalized growth (locus YNL071W, strain lat1, hits give low values): 0.0684 (active)
- normalized growth (locus YNL183C, strain NPR1, hits give low values): 0.021 (active)
- normalized growth (locus YNL209W, strain ssb2, hits give low values): 0.0691 (active)
- normalized growth (locus YNL248C, strain rpa49, hits give low values): 0.0871 (active)
- normalized growth (locus YNL322C, strain KRE1 (second series), hits give low values): 0.0721 (active)
- normalized growth (locus YNR049C, strain mso1, hits give low values): 0.0642 (active)
- normalized growth (locus YOR001W, strain rrp6, hits give low values): 0.0755 (active)
- normalized growth (locus YOR070C, strain gyp1, hits give low values): 0.0663 (active)
- normalized growth (locus YOR080W, strain dia2, hits give low values): 0.104 (active)
- normalized growth (locus YOR083W, strain WHI5, hits give low values): 0.0727 (active)
- normalized growth (locus YOR106W, strain vam3, hits give low values): 0.0721 (active)
- normalized growth (locus YOR231W, strain MKK1, hits give low values): 0.129 (active)
- normalized growth (locus YOR265W, strain rbl2, hits give low values): 0.0661 (active)
- normalized growth (locus YOR270C, strain vph1, hits give low values): 0.108 (active)
- normalized growth (locus YOR290C, strain snf2, hits give low values): 0.963
- normalized growth (locus YPL051W, strain arl3, hits give low values): 0.0733 (active)
- normalized growth (locus YPL078C, strain atp4, hits give low values): 0.852 (active)
- normalized growth (locus YPL106C, strain sse1, hits give low values): 0.116 (active)
- normalized growth (locus YPL240C, strain hsp82, hits give low values): 0.0634 (active)
- normalized growth (locus YPL256C, strain CLN2, hits give low values): 0.147 (active)
